Data as given in ChEMBL document CHEMBL3988442, “University of Dundee, Small-Polar-MMV Screening Library” (2021).
Among all 48,000 compounds or so, about 13,000 (27%) showed an effect of 50% or more. The list shows a part of the results.

The compounds below were run on Wolbachia pipientis (assay: Anti-Wolbachia Cell-Based Screen). Settings: 5 µM.
Type: functional
Design: scale not given: in the data most compounds retested in dose-response had high values
`Cc1nnc([C@H]2C[C@H]3CN(C(=O)Cc4ccc(F)cc4)CC[C@@H]3O2)o1` was tested, and the “Percent Effect” value was -15.1%. With `CC(=O)c1cccc(OCCCC(=O)N(C)C2CCN(C)CC2)c1` the “Percent Effect” value was -6.579%. For `O=C(NCC1CC1)N1CCN(Cc2ccc3c(c2)OCCO3)CC1`, the “Percent Effect” value was 1.258%. `Cn1ccc(C(=O)N2CCOC3(COCCN(CC4CC4)C3)C2)n1.O=C(O)C(F)(F)F` (stereo not drawn) was tested, and the “Percent Effect” value was 108.5%. In the case of `CC(C)c1noc(C(C)N2CCN(Cc3nc4ccccc4[nH]3)CC2)n1` (stereo not drawn), the “Percent Effect” value is reported as -18.96%. For `CS(=O)(=O)NCC1(c2ccccc2Br)CC1`, the “Percent Effect” value was 1.161%. In the case of `CCN1CCCN(S(=O)(=O)c2cc3ccccc3o2)CC1`, the “Percent Effect” value is reported as -2.661%. In the case of `Cn1cc(C(=O)N2C[C@@H]3CN(S(C)(=O)=O)CCO[C@@H]3C2)cn1`, the “Percent Effect” value is reported as 95.46%. In the case of `CCNc1ncc(C(=O)NC(CCN(C)C)c2ccccc2)cn1` (stereo not drawn), the “Percent Effect” value is reported as 13.66%. For `CCCc1cc(C(=O)N2CCC3(CCCNC3=O)C2)cs1` (stereo not drawn), the “Percent Effect” value was 9.333%. `COc1nn(C)cc1C(=O)N1CCC(c2nnc(C3CC3)o2)CC1` was tested, and the “Percent Effect” value was 8.567%. `Cn1cc(C#N)cc1C(=O)N1CCC2(CCCN(CC3CCC3)C2=O)C1` (stereo not drawn) was tested, and the “Percent Effect” value was -29.9%. `Cc1cnn(C2CCCN(C(=O)CCc3ccncc3)C2)c1` (stereo not drawn) was tested, and the “Percent Effect” value was 119.7%. `CC(NC(=O)Nc1cc(F)ccc1N1CCCCC1)c1nncn1C` (stereo not drawn) was tested, and the “Percent Effect” value was -5.475%. In the case of `O=C(COCC1CCCO1)N(Cc1cccnc1)c1ccc(F)cc1` (stereo not drawn), the “Percent Effect” value is reported as 100.3%. `Cc1cc(S(C)(=O)=O)c(C)c(S(=O)(=O)NCC2CCCO2)c1` (stereo not drawn) was tested, and the “Percent Effect” value was -7.327%. `O=C(NC[C@H]1OC[C@@H]2CCN(C3CCOCC3)C[C@@H]21)c1ccncc1.O=C(O)C(F)(F)F.O=C(O)C(F)(F)F` was tested, and the “Percent Effect” value was -8.097%. With `Cc1cc(C2CCCN2C(=O)c2ccc(OCC(N)=O)cc2)no1` (stereo not drawn) the “Percent Effect” value was 5.942%. For `CCCC(C)N(C)Cc1nnc(-c2ccc(Br)s2)o1` (stereo not drawn), the “Percent Effect” value was -85.49%. For `COc1ccc(N2CCCN(C(=O)Cc3csc(C)n3)CC2)cc1`, the “Percent Effect” value was -1.36%. For `c1ccc2c(c1)CC(Cc1cc(N3CCCC3)cnn1)CCO2` (stereo not drawn), the “Percent Effect” value was -11.32%. With `COc1ncccc1CN1CCC2(CCCN2S(C)(=O)=O)CC1.O=C(O)C(F)(F)F.O=C(O)C(F)(F)F` the “Percent Effect” value was 2.287%. `O=C(NCC1(O)CCC1)c1c(O)cc(Cl)cc1Cl` was tested, and the “Percent Effect” value was 97.98%. With `O=C(C1CC=CC1)N1CCCn2nnc(CNc3ncccn3)c2C1` the “Percent Effect” value was 108.6%. For `CC(C)C(C)N1Cc2cccc(NCC(=O)N(C)C)c2C1` (stereo not drawn), the “Percent Effect” value was 11.84%. For `Cc1cccc(C(=O)N2CCC(Cc3cnc4[nH]ccc4c3)CC2)n1`, the “Percent Effect” value was -6.998%. With `COc1ccc(C(C)NCCc2ccc(NC(C)=O)cc2)c(OC)c1` (stereo not drawn) the “Percent Effect” value was 110.9%. For `CCN1CCN(C(=O)c2ccc3c(c2)OCC(=O)N3)[C@H]2CS(=O)(=O)C[C@H]21`, the “Percent Effect” value was -0.2208%. For `Cc1cc(C)n(-c2ccc(N3CCCSCC3)nc2)n1`, the “Percent Effect” value was 0.3589%. `CC(C)OCCOCc1cccc(NC(=O)N2CCCC(O)C2)c1` (stereo not drawn) was tested, and the “Percent Effect” value was -8.695%. For `COCCCc1nc(-c2ccc(S(=O)(=O)N3CCCC3)cc2)cs1`, the “Percent Effect” value was 23.72%. `COc1cccc(CNCCc2cccc(C(N)=O)c2)c1` was tested, and the “Percent Effect” value was -2.153%. With `CC(=O)c1cccc(NC(=O)NCCOCC2CC2)c1` the “Percent Effect” value was 4.489%. For `COc1nn(C)cc1C(=O)NCC(=O)NCc1ccccn1`, the “Percent Effect” value was 5.267%. For `C=C(C)COc1ccccc1NC(=O)N1CCCCC1CO` (stereo not drawn), the “Percent Effect” value was -1.415%. For `CN(Cc1nc2ccccc2o1)CC1CCCN1c1cccnn1` (stereo not drawn), the “Percent Effect” value was 4.649%. `CNS(=O)(=O)c1cc(C(=O)NC2COc3ccccc3C2)ccc1OC` (stereo not drawn) was tested, and the “Percent Effect” value was -1.094%. With `Cc1ccc(C(=O)N2CCC3(CCN(Cc4ccccn4)C3=O)C2)cn1` (stereo not drawn) the “Percent Effect” value was 76.19%. With `FC(F)Sc1ccc(NCc2nnc(C3CC3)o2)cc1` the “Percent Effect” value was -0.3922%. In the case of `CCCC(=O)N1CC[C@@H]2[C@H](CC1)N(Cc1cccnc1)CCS2(=O)=O.O=C(O)C(F)(F)F.O=C(O)C(F)(F)F`, the “Percent Effect” value is reported as -5.055%. For `Cc1noc(C)c1-c1n[nH]c2c1CN(S(=O)(=O)c1cccs1)CC2`, the “Percent Effect” value was 16.83%. `CCN1CCN(S(=O)(=O)c2ncn(C)c2Cl)CC1` was tested, and the “Percent Effect” value was 25.01%. With `COc1ccc(-c2nc3c([nH]2)CCNC3C(=O)O)c2ccc(C)nc12` (stereo not drawn) the “Percent Effect” value was 11.46%. With `Fc1cccc(-c2nc(CN3CCCCC3Cn3cncn3)co2)c1` (stereo not drawn) the “Percent Effect” value was -6.024%. For `CN(C)S(=O)(=O)Nc1ccc(Oc2ccc3c(c2)OCO3)cc1`, the “Percent Effect” value was 102.4%. For `Cc1cccc(NC(=O)CCNCc2c(C)nn(C)c2N(C)C)n1`, the “Percent Effect” value was -6.985%. In the case of `N#Cc1nccnc1N1CCC(c2nc(C(F)(F)F)c[nH]2)CC1`, the “Percent Effect” value is reported as -6.885%. In the case of `O=C(c1ccccc1)N1CCC2(CC1)CC(Oc1ccccc1)CO2` (stereo not drawn), the “Percent Effect” value is reported as 2.639%. `Cc1cc(N2CCC(n3cc(CCCO)nn3)CC2)ccn1` was tested, and the “Percent Effect” value was 1.957%. With `Cc1ccc(F)cc1S(=O)(=O)N(C)CC(N)=O` the “Percent Effect” value was 2.56%. For `CN1CCOC(CNCc2cccc(OC(F)(F)F)c2)C1` (stereo not drawn), the “Percent Effect” value was 76.13%. `Cc1cc(C[C@@H]2COC[C@@H]2NC(=O)Cn2c(=O)oc3ccccc32)on1` was tested, and the “Percent Effect” value was -2.365%. In the case of `O=S(=O)(NCC1COCCO1)c1ccc(C2CCCCC2)cc1` (stereo not drawn), the “Percent Effect” value is reported as -20.85%. For `CC(=O)N1CCC(C(=O)N(C)[C@@H]2CCC[C@@H](N3CCCC3)[C@@H]2O)CC1`, the “Percent Effect” value was -16.02%. For `CS(=O)(=O)NCc1noc2c1CN(C(=O)C1CC1)CC2`, the “Percent Effect” value was 103.2%. In the case of `CCc1ccc(NC(=O)CCN2CC(n3nc(C)cc3C)C2)cc1`, the “Percent Effect” value is reported as 87.75%. `CCc1ccc(C(=O)N2CCCC(c3noc(CC)n3)C2)o1` (stereo not drawn) was tested, and the “Percent Effect” value was 3.526%. `CN(Cc1ccc([S+](C)[O-])cc1)c1ccccn1` (stereo not drawn) was tested, and the “Percent Effect” value was -21.98%. In the case of `Cc1ccc(CN2CCOCC3(C2)CN(c2ccc(C)s2)C(=O)CO3)o1.O=C(O)C(F)(F)F` (stereo not drawn), the “Percent Effect” value is reported as 3.651%. In the case of `CCC(C)NC(=O)CCc1ccnc2ccccc12` (stereo not drawn), the “Percent Effect” value is reported as 0.4358%. For `Cc1nnc([C@@]23CCO[C@@H]2CCN(Cc2cccc4ccccc24)C3)o1`, the “Percent Effect” value was 98.73%. For `O=C(c1ccncc1)N1CCC(Cc2cnc3[nH]ccc3c2)CC1`, the “Percent Effect” value was 127.1%. In the case of `N#Cc1ccc(Cn2cncn2)c(F)c1`, the “Percent Effect” value is reported as -14.63%. For `CNc1ncc(C(=O)N2CCC(c3ccccc3C(=O)O)C2)cn1` (stereo not drawn), the “Percent Effect” value was 4.233%. With `CCn1cc2c(n1)CN(C(=O)c1ccncc1)CC2COCC1CC1.O=C(O)C(F)(F)F` (stereo not drawn) the “Percent Effect” value was 20.52%. `CCc1noc(CN(C)CCC(=O)Nc2ccccc2C#N)n1` was tested, and the “Percent Effect” value was 9.134%. In the case of `COc1ccc(C(=O)N2CCCC(CNS(C)(=O)=O)C2)cc1F` (stereo not drawn), the “Percent Effect” value is reported as 1.055%. With `CC(C)n1cnnc1CN(C)CC1CCOC1` (stereo not drawn) the “Percent Effect” value was -3.944%. In the case of `Cc1nnc(SCCCNC(=O)c2ccc3c(c2)OCO3)s1`, the “Percent Effect” value is reported as -1.096%. For `Cc1cnn(CC2CCCN2C(=O)c2ccc3cc[nH]c3c2)c1` (stereo not drawn), the “Percent Effect” value was 7.467%. With `Cn1ccnc1CN1CCN(CC(=O)NCC(F)(F)F)CC1` the “Percent Effect” value was 1.598%. With `Cc1cc(CN(C)Cc2ncc(-c3ccccc3)o2)no1` the “Percent Effect” value was 85.66%. In the case of `CC(NC(=O)NCCCN(C)S(C)(=O)=O)c1cccc(Cl)c1` (stereo not drawn), the “Percent Effect” value is reported as -5.228%. `O=C(c1ccccc1-c1nnn[nH]1)N1CCOC(C(F)(F)F)C1` (stereo not drawn) was tested, and the “Percent Effect” value was -13.17%. With `Cc1cnc(-n2cnnc2)c(-c2cccc3c2CCNC3)c1` the “Percent Effect” value was -5.841%. For `CCN1CCc2c(c(COC)nn2C)C1`, the “Percent Effect” value was -29.06%. `COc1ccc2c(ccn2CC(=O)Nc2n[nH]c(C(C)C)n2)c1` was tested, and the “Percent Effect” value was 99.9%. With `Cc1cc(C)cc(NC(=O)Cc2c(C)nc3c(c2C)c(=O)[nH]n3C)c1` the “Percent Effect” value was 3.943%. For `CC(C)(C)CNS(=O)(=O)C1CS(=O)(=O)c2ccccc21` (stereo not drawn), the “Percent Effect” value was -2.538%. In the case of `COc1ccc(OC)c(CNCc2ccnc(N3CCOCC3)c2)c1`, the “Percent Effect” value is reported as 119.2%. `Cc1nc(C(=O)N2CCCC(c3nc(C(C)C)cs3)C2)c[nH]1` (stereo not drawn) was tested, and the “Percent Effect” value was 27.35%. For `CCCc1n[nH]c(C2CN(C(=O)CCn3ccccc3=O)CCO2)n1` (stereo not drawn), the “Percent Effect” value was 104.2%. `Cc1cnn(C2CN(CC(=O)Nc3cccnc3)C2)c1` was tested, and the “Percent Effect” value was -2.546%. With `Cc1ccc2c(c1)CCC21CCN(C(=O)CN(C)C)CC1.O=C(O)C(F)(F)F` the “Percent Effect” value was -5.589%. `Cc1ccc(C(C(=O)O)N(C)CCCN2CCOCC2)c(C)c1` (stereo not drawn) was tested, and the “Percent Effect” value was -9.259%. For `CCCSCC(=O)N1C[C@@H](NC(C)=O)[C@H](c2ccc(OC)cc2)C1`, the “Percent Effect” value was 13.13%. In the case of `Cc1ccc(C(=O)N2CCC(=O)N(CC3CC3)C(C(C)C)C2)c(=O)[nH]1` (stereo not drawn), the “Percent Effect” value is reported as 0.658%. For `CCN1C(=O)CC[C@@H]2[C@H]1CCN2S(=O)(=O)c1cccs1`, the “Percent Effect” value was 2.968%. For `Clc1cnccc1N1CCCC2(CCCOC2)C1` (stereo not drawn), the “Percent Effect” value was -10.01%. For `COCCN1CC(C(=O)NCc2cccnc2-n2cccn2)CC1=O` (stereo not drawn), the “Percent Effect” value was 120.6%. `CC(C)N(CC1CCCN(Cc2ccon2)C1)C(=O)OC(C)(C)C` (stereo not drawn) was tested, and the “Percent Effect” value was -0.3893%. With `CC(C)c1cc(C(=O)N2CCN(c3ccncc3)CC2)n(C)n1` the “Percent Effect” value was 12.18%. `Cc1nc(CCC(N)=O)cc(C2CCCCN2S(C)(=O)=O)n1` (stereo not drawn) was tested, and the “Percent Effect” value was 110.4%. In the case of `Cc1nnc(NC(=O)NCc2ccc(OC(C)C)nc2)s1`, the “Percent Effect” value is reported as 85.37%. For `Cc1ccc(F)cc1S(=O)(=O)Nc1cnc(N2CCCC2)nc1`, the “Percent Effect” value was 3.743%. With `COCCCn1ccc(NC(=O)NCCn2ccnc2)n1` the “Percent Effect” value was -3.976%. In the case of `Cc1ccc2nc(C3CCCN(CC(C)C)C3)nc(O)c2c1` (stereo not drawn), the “Percent Effect” value is reported as 109.3%. For `CN(C)C1COC2(CCN(S(=O)(=O)c3ccc(F)cc3)CC2)C1.O=C(O)C(F)(F)F` (stereo not drawn), the “Percent Effect” value was -7.314%. In the case of `CSCC(C)N(C)C(=O)c1nn(-c2ccc(F)cc2C)cc1O` (stereo not drawn), the “Percent Effect” value is reported as 188.7%. With `Cc1ccc(N2CC[C@@H](NC(=O)c3cnccn3)[C@H](O)C2)nn1` the “Percent Effect” value was 13.4%. `Cn1cc(NS(=O)(=O)c2ccc(OC(F)(F)F)cc2)ccc1=O` was tested, and the “Percent Effect” value was -16.2%. For `CCc1cccc(NC(=O)N2CCn3cnc(COC)c3C2)c1`, the “Percent Effect” value was 112.6%. `Cc1cc(Oc2ccccc2)nc(C2CCN(CCO)CC2)n1` was tested, and the “Percent Effect” value was 153.9%.
